In all, about 1,600 compounds were measured (“plate-normalized OD600 growth (mean of duplicates)”: median about 0.31, lowest 2% from about 0.23 on). The list comes from a sample in which the lowest values are over-represented; it also holds similar structures and randomly drawn compounds.

For the assay, the system named is Escherichia coli BW25113. The assay can be described thus: plate-normalized OD600 growth (mean of duplicates) (OD600 (normalized)); higher = more growth (less inhibition). Particulars: 10 µM. Here is the method: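 E. coli BW25113 in LB (100 µl, 96-well, no shaking) was exposed to 10 µM of each compound (here the ChemBridge subset of a ~30,000-member library) and grown at 37°C for 24 h or 15°C for 48 h, in duplicate. Growth was read as OD600 and the duplicate ODs were normalized across screening plates to correct plate-to-plate variation.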

In the case of `CCSC1=C(C#N)C(c2ccc(Cl)cc2Cl)CC(=O)N1` (stereo not given), the “plate-normalized OD600 growth” value (temperature: 15°C, 48 h) is 0.255 and the “plate-normalized OD600 growth” value (temperature: 37°C, 24 h) is 0.65.
Taken in the same sequence, the figures for `CCOc1ccc(Nc2nc(-c3ccc(C)c(C)c3)cs2)cc1` were 0.248 and 0.605.
The corresponding values for `COc1ccc(-c2c(C)[nH]n3c(=O)cc(-c4ccc([N+](=O)[O-])cc4)nc23)cc1` are 0.24 and 0.608.
The corresponding values for `Cc1cc(=O)[nH]c2ccc([N+](=O)[O-])cc12` are 0.244 and 0.609.
For the compound `Cc1nc(C)c(-c2cc(C)c3c(C)nc(C)nc3n2)c(N)n1`, the “plate-normalized OD600 growth” value (temperature: 15°C, 48 h) came to 0.252 and the “plate-normalized OD600 growth” value (temperature: 37°C, 24 h) is 0.617.
With `Cc1ccccc1C(=O)Nc1ccc(Br)cc1`, the “plate-normalized OD600 growth” value by setting is: (temperature: 15°C, 48 h) 0.282; (temperature: 37°C, 24 h) 0.631.
As for `C/C=C(\C)CN1CCN(CCOCCO)CC1`, the “plate-normalized OD600 growth” value is, setting by setting: (temperature: 15°C, 48 h) 0.269; (temperature: 37°C, 24 h) 0.664.
The corresponding values for `COc1ccc(NC(=O)c2ccccc2OC)cc1OC` are 0.248 and 0.615.
The corresponding values for `Cc1ccc(CN(C)CCc2ccccn2)cc1` are 0.272 and 0.619.
The corresponding values for `C1CCCC(NCCN2CCCCC2)CCC1` are 0.234 and 0.588.
On to `O=C(NCC1CCCO1)c1ccc2c(c1)OCO2` (stereo not given), for which the “plate-normalized OD600 growth” value reads like this: (temperature: 15°C, 48 h) 0.243; (temperature: 37°C, 24 h) 0.615.
With `Fc1ccccc1OCCCCN1CCCCC1`, the “plate-normalized OD600 growth” value runs as follows: (temperature: 15°C, 48 h) 0.214; (temperature: 37°C, 24 h) 0.61.
The corresponding values for `Clc1ccc(-c2csc(Nc3ccc4c(c3)OCO4)n2)cc1` are 0.24 and 0.61.
For `O=C1CCCc2c1nc(-c1ccccc1)n2O`, the “plate-normalized OD600 growth” value reads like this: (temperature: 15°C, 48 h) 0.272; (temperature: 37°C, 24 h) 0.662.
For `O=C(Nc1ccc(F)cc1F)c1cccc(Br)c1`, the “plate-normalized OD600 growth” value came to 0.259 (temperature: 15°C, 48 h) and 0.605 (temperature: 37°C, 24 h).
Taken in the same sequence, the figures for `c1ccc(CCN2CCC(N3CCOCC3)CC2)cc1` were 0.239 and 0.618.
Take `CCN1CCN(C/C=C/c2ccccc2)CC1`: the “plate-normalized OD600 growth” value is, setting by setting: (temperature: 15°C, 48 h) 0.28; (temperature: 37°C, 24 h) 0.634.
With `CCc1ccccc1NS(=O)(=O)c1ccc(F)cc1`, the “plate-normalized OD600 growth” value (temperature: 15°C, 48 h) is 0.21 and the “plate-normalized OD600 growth” value (temperature: 37°C, 24 h) was found to be 0.618.
`C=C(C)CN(CC)C1CCN(C(C)=O)CC1`: the “plate-normalized OD600 growth” value (temperature: 15°C, 48 h) turned out to be 0.226 and the “plate-normalized OD600 growth” value (temperature: 37°C, 24 h) came to 0.627.
With `CN1CCCN(Cc2cccc([N+](=O)[O-])c2)CC1`, the “plate-normalized OD600 growth” value is 0.22 (temperature: 15°C, 48 h) and 0.627 (temperature: 37°C, 24 h).
In the case of `COc1cccc(NC(=O)c2cccc(I)c2)c1`, the “plate-normalized OD600 growth” value (temperature: 15°C, 48 h) stood at 0.244 and the “plate-normalized OD600 growth” value (temperature: 37°C, 24 h) came to 0.596.
In the case of `CC1(C)CC(=O)c2c(CC3CC(=O)NC(=O)C3)noc2C1`, the “plate-normalized OD600 growth” value is, setting by setting: (temperature: 15°C, 48 h) 0.222; (temperature: 37°C, 24 h) 0.614.
As for `CC(=O)c1ccc(NS(=O)(=O)c2cc(S(=O)(=O)c3ccccc3)ccc2C)cc1`, the “plate-normalized OD600 growth” value reads like this: (temperature: 15°C, 48 h) 0.278; (temperature: 37°C, 24 h) 0.649.
As to `[O-][n+]1onc2c(-c3ccccc3)nnc(-c3ccccc3)c21`, the “plate-normalized OD600 growth” value (temperature: 15°C, 48 h) came to 0.254 and the “plate-normalized OD600 growth” value (temperature: 37°C, 24 h) stood at 0.616.
Consider `O=C(O)CSc1cccc(C(=O)Nc2ccc(Br)cc2)c1`, for which the “plate-normalized OD600 growth” value runs as follows: (temperature: 15°C, 48 h) 0.249; (temperature: 37°C, 24 h) 0.611.
Consider `CC(=O)c1c(C)[nH]n(-c2ccccc2)c1=O`, for which the “plate-normalized OD600 growth” value stood at 0.252 (temperature: 15°C, 48 h) and 0.618 (temperature: 37°C, 24 h).
The corresponding values for `N#Cc1ccc(-c2cccs2)[nH]c1=O` are 0.236 and 0.644.
For the compound `CN1CCCN(CC2CC3C=CC2C3)CC1` (stereo not given), the “plate-normalized OD600 growth” value came out at 0.225 (temperature: 15°C, 48 h) and 0.656 (temperature: 37°C, 24 h).
As for `N#CSc1cnc(NC2CCCCC2)s1`, the “plate-normalized OD600 growth” value worked out at 0.254 (temperature: 15°C, 48 h) and 0.611 (temperature: 37°C, 24 h).
As for `Cc1cc(C)n(C(=O)c2ccccc2Br)n1`, the “plate-normalized OD600 growth” value by setting is: (temperature: 15°C, 48 h) 0.226; (temperature: 37°C, 24 h) 0.655.

Source of the values: the supplement of paper PMC4371806.
